CYP2C9 activ = CYP2C9 (human) activation; AID 1024; recombinant CYP2C9, luciferin-H conversion, luminescence; stronger effect = higher value; factor 1 = untreated enzyme, 0 = blocked; activation factor at 5 µM; 96,000 tested, 1.4% active; P11712;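 active = activation factor of 2 or more for CYP2C9 at a 5 µM dose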;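 also: 0 = sulfaphenazole-blocked wells and 1 = vehicle-only wells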
E-sel TNF inh = TNF alpha driven E-selectin expression inhibition; HUVEC TNFa-induced E-selectin immunofluorescence, high content; 120,000 tested, 0.71% active; inhibition, % at 2 µM;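 active = inhibition above the batch mean plus 3 SD, and confirmed as a hit on visual image review, cut at about 43% in these data; inconclusive = passes the inhibition cutoff but fails visual image review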;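 also: 0% = TNF-stimulated DMSO wells and 100% = unstimulated control wells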
CYP2C19 activ = increases human CYP2C19 enzyme activity; 96,000 tested, under 10 active; AID 1025; recombinant CYP2C19, luciferin-H EGE luminescence; stronger effect = higher value; 0 = fully inhibited enzyme, 1 = untreated enzyme; activation factor at 5 µM;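 active = activation factor of at least 2 at 5 µM in the primary screen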;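 also: 0 = wells with 2.5 mM tranylcypromine and 1 = vehicle-only wells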
Target sequence (P33261 whole entry, looked up): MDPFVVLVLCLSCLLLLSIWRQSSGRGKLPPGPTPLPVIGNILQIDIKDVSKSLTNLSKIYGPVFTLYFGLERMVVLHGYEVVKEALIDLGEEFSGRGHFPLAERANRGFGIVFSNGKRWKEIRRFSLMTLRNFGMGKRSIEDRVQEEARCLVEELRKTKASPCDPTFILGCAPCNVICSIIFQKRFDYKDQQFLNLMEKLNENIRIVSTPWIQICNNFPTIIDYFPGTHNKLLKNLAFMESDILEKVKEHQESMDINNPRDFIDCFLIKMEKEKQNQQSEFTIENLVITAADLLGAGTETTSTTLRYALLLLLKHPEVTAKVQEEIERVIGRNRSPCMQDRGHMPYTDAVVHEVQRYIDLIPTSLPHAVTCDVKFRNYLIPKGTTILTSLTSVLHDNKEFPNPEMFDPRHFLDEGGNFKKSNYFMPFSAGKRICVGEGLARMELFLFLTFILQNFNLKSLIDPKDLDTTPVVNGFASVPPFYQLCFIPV
CYP2C9 inh = inhibitors of human CYP2C9. inhibition, % at 5 µM. P11712. AID 777. 96,000 tested, 20% active. CYP2C9 Supersomes, luciferin-H conversion, luminescence;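 active = blocking of liver enzyme CYP2C9 beyond about 50% at 5 µM, limit read from the data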
cytoskel mod = modifiers of cytoskeleton assembly; HUVEC TNFa F-actin phalloidin imaging, high content; AID 836; inhibition, % at 2 µM; 91,000 tested, 0.18% active;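 active = inhibition above the batch mean plus 3 SD and confirmed as a hit by visual image inspection, cut at about 30% in these data, passing the limit was not always enough; inconclusive = above the inhibition threshold but rejected on visual inspection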
CYP2C19 inhib = human CYP2C19 inhibition | P33261 | CYP2C19 Supersomes, luciferin-H EGE luminescence, 30 min | inhibition, % at 5 µM | 96,000 tested, 21% active | AID 778;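 active = CYP2C19 inhibition above a set limit at 5 µM in the primary screen, cut at about 50% in these data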;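 also: plate controls were negative control wells for no effect and 2.5 mM tranylcypromine positive control for full effect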
* hit, by the source's call; u = inconclusive; x = no result given. An excerpt weighted towards active compounds, which were near 22% of everything screened.

SMILES	CYP2C9 activ	E-sel TNF inh	CYP2C19 activ	CYP2C9 inh	cytoskel mod	CYP2C19 inhib
COc1ccc(CCN2C(=O)c3ccccc3C2(O)c2ncc[nH]2)cc1OC (stereo not drawn)	x	-12	x	x	x	x
COC(=O)c1c(C)[nH]c(C)c1-c1ccccc1Cl	0.5	-1	0.4	47	-11	61*
CCN(CC)S(=O)(=O)c1ccc2oc(C(=O)NC3CCCc4ccccc43)c(C)c2c1 (stereo not drawn)	0.4	15	0.7	59*	4	25
O=C(CN1C(=O)NC2(CCc3ccccc32)C1=O)Nc1cc(C(F)(F)F)ccc1N1CCOCC1 (stereo not drawn)	0.1	x	0.7	89*	x	35
Cn1cccc1CNC(=O)Nc1ccc(Cl)cc1	0.8	-14	0.4	23	5	59*
CCn1c(N2CCN(C(=O)C34CC5CC(CC(C5)C3)C4)CC2)nc2ccccc21	0.8	x	0.6	23	14	42
CCc1c(C(=O)NCc2ccc3c(c2)OCO3)[nH]c(C)c1C(C)=O	0.2	x	0.6	80*	-1	41
Cc1cc(C)n(-c2ccc(C(=O)NCc3cccs3)cc2)n1	1.3	-22	1	-33	-2	-2
Nc1nc(CSc2nnc(-c3cccc(F)c3)n2-c2ccccc2)nc(N2CCOCC2)n1	x	5	x	x	x	x
C=CCn1c(SCc2nc3ccccc3[nH]2)nnc1-c1ccc(OC)cc1	0.8	14	0.2	22	-11	81*
Cc1ccccc1-c1nc(CN2CCC(C(=O)NCCC3=CCCCC3)CC2)c(C)o1	1.1	-9	1	-14	41	2
COc1cccc(NC(=O)CSc2nc(N)cc(N)n2)c1	1.1	-3	1	-8	30	-3
O=C(CCN1C(=O)c2ccccc2S1(=O)=O)Nc1ccccc1O	x	6	x	x	x	x
COc1ccccc1C(=O)NCC(c1cccnc1)N(C)C (stereo not drawn)	0.5	-30	0.7	50*	5	35
CC1(C(=O)NCc2ccc(F)cc2)Oc2ccccc2NC1=O (stereo not drawn)	x	-15	x	x	x	x
O=C(Nc1ccc(N2CCN(C(=O)c3ccccc3)CC2)c(Cl)c1)c1ccco1	0.4	12	0.6	62*	6	41
CCCS(=O)(=O)N1CCCC(C(=O)NCCc2ccc(Cl)cc2)C1 (stereo not drawn)	0.4	-8	0.7	56*	-1	28
O=C(c1csc2ccccc12)N1CCCCCC1	1.5	-18	0.8	-47	x	25
COC(=O)c1cccc(NC(=O)C(C)N2C(=O)c3ccccc3C2=O)c1 (stereo not drawn)	0	x	0.5	98*	-26	48
Cc1ccc(CC(=O)NCCCn2ccnc2)cc1	x	-48	x	x	x	x
CC(=O)Nc1sc(C)c(C)c1C(=O)OC(C)C	x	-5	x	x	x	x
COc1cc(CNC2CCC(C)C2)cc(OC)c1 (stereo not drawn)	1.1	4	0.4	-13	-12	62*
Cc1cccc(C)c1N(CC(=O)Nc1cccc(N(C)S(C)(=O)=O)c1)S(C)(=O)=O	0.4	-9	0.6	58*	5	35
CCOC(=O)N1CCN(C(=O)c2ccc3nc4ccsc4c(=O)n3c2)CC1	0.9	-10	1	14	x	-2
CCCn1nc(C(=O)OCC(=O)Nc2ncc(Cl)c(C)c2Cl)c2ccccc2c1=O	x	8	x	x	x	x
SMILES	CYP2C9 activ	E-sel TNF inh	CYP2C19 activ	CYP2C9 inh	cytoskel mod	CYP2C19 inhib
c1ccc(Cn2c(CN3CCCC3)nc3ccccc32)cc1	0.9	x	0.4	8	-2	58*
O=C(NC1(C(F)(F)F)C(=O)Nc2c1c(=O)[nH]c(=O)n2-c1ccccc1)c1ccncc1 (stereo not drawn)	x	-40	x	x	-4	x
COC(=O)Cn1cnc2sc(C)c(S(=O)(=O)N3CCC(C)CC3)c2c1=O	0.9	-33	0.7	7	-10	26
Cc1ccccc1C(=O)NC(=S)Nc1ccc(S(=O)(=O)N2CCOCC2)cc1	x	-47	x	x	x	x
CCC1CCCCN1C(=O)C1CC(c2cc(Cl)c(OC)cc2OC)=NO1 (stereo not drawn)	1.9	-9	0.3	-94	-21	72*
COc1ccccc1OCc1ccc(C(=O)OCC2CCCO2)o1 (stereo not drawn)	1.2	5	0.2	-16	0	76*
CN(C(=O)CSc1nnc(-c2ccco2)o1)C1CCCCC1	1.1	-6	1	-9	-2	2
Cc1noc(C)c1C(=O)NC1CCCc2ccccc21 (stereo not drawn)	0.7	7	0.8	30	23	25
CC(=O)NC(CC(=O)Nc1cccc(S(=O)(=O)N2CCCCC2)c1)c1ccccc1 (stereo not drawn)	0.6	-7	0.9	38	-1	8
O=C(c1cccs1)N(C(=O)c1cccs1)c1ccc(Br)cn1	0	45*	0	99*	-1	100*
O=C(NCCc1ccccc1)c1ccc(Br)o1	1	x	0.5	1	-4	51*
CCCOC(=O)CSC1=C(C#N)C(c2ccccc2Cl)CC(=O)N1 (stereo not drawn)	0	x	0.1	96*	7	95*
CCCn1c(SCC(=O)NC(=O)Nc2ccc(C)cc2C)n[nH]c1=O	0.8	35	0.8	19	9	19

Screening results deposited in PubChem by several laboratories.
